ELG1 repair inh – ELG1-dependent DNA repair inhibition; HEK293T ELG1-luciferase reporter, luminescence, 16 h; DNA damage induced by 5-fluorouridine; Potency, µM (highest dose often 46.1 µM), inactives show at the highest dose activity change, negative = inhibition, most hits filed as inhibitors; actives 2.3% (n = 330,000); AID 504467; further: on the % scale 0 is the no-effect control and ±100 the full control effect; nearly all actives have a fitted effect of over 55% in size
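Cells (2,000 per well) received 5-fluorouridine plus test compound or DMSO and were incubated 16 hr at 37 °C, 5% CO2. Luciferase activity was read by luminescence 30 min after ONE-Glo addition; signal suppression marked inhibition of damage-induced ELG1 function.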
SW480 rerep – induces DNA re-replication in SW480 colon adenocarcinoma cells. SW480 DNA re-replication, Hoechst DNA content imaging, 48 h. Potency, µM (top dose mostly 46.1 µM), for the others: at the highest dose re-replication activation, most hits filed as activators. actives 1.8% (n = 340,000). AID 624297; further: % of control where 0% means no effect; nearly all actives have a fitted effect of over 55% in size
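Quantitative HTS format with DMSO vehicle controls; 48 hr drug incubation at 37 C, then 40 min Hoechst staining and scanning imager measurement at 405 nm excitation.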
MCF10A rereplic – induces DNA re-replication in MCF 10a normal breast cells; MCF 10A DNA re-replication, Hoechst nuclear intensity, 48 h; Potency, µM (top dose mostly 46.1 µM), inactives show at the top dose activity, positive = re-replication, actives largely listed as activators; actives 2.9% (n = 350,000); further: % of control where 0% means no effect; nearly all actives have a fitted effect of over 50% in size
KB-3-1 cytotox – KB-3-1 parental cell cytotoxicity | KB-3-1 viability, CellTiter-Glo ATP luminescence, 72 h | Potency, µM (highest dose often 46.1 µM), most hits filed as cytotoxic | actives 1.4% (n = 400,000); further: on the % scale 0 is the no-effect control and ±100 the full control effect; nearly all actives have a fitted effect of over 60% in size
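KB-3-1 parental drug-naive adenocarcinoma cells in DMEM/10% FBS, incubated 72 h at 37 C with pin-transferred compounds across a concentration series. Viability by CellTiter-Glo luminescence; concentration-response curves fitted after normalization.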
KB-V1 MDR tox – kills drug-selected multidrug resistant KB-V1 cells. KB-V1 MDR cells viability, CellTiter-Glo, 72 h. Potency, µM (top dose mostly 46.1 µM), usual class: cytotoxic. actives 3.4% (n = 400,000). AID 1347076; further: on the % scale 0 is the no-effect control and ±100 the full control effect; nearly all actives have a fitted effect of over 60% in size
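Cytotoxicity toward P-gp-expressing KB-V1 cells was determined as loss of CellTiter-Glo luminescence after 72 h at 37 degrees C. Compounds were tested in quantitative HTS format across a concentration range, with curves fitted to normalized data.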
Numbers without * were called inactive; [ ] = remark or other dose. Sampled rows, rich in hits. Any-hit rate of the full collection: about 8.1%. The call rests on the fitted dose curve; in most records, active means well fitted curve in the direction sought with a large enough effect; inconclusive means small, poorly fitted or top-dose-only effect, or another doubt; inactive means no such curve, though single readings can be large; an effect the other way counts as inactive or inconclusive. Potency means the concentration at half of the fitted maximal effect.

How did O=C(/C=C/c1ccc(Br)cc1)N1CCN(c2cccc(C(F)(F)F)c2)CC1 do in these assays?
ELG1 repair inh: 9%; SW480 rerep: 9%; MCF10A rereplic: 13µM*; KB-3-1 cytotox: inconclusive; KB-V1 MDR tox: inconclusive

What do the screens show for `COc1ccc(CN2CCC(n3nccc3NC(=O)CCc3ccccc3)CC2)c(C)c1C`?
ELG1 repair inh: -13%; SW480 rerep: -7%; MCF10A rereplic: -1%; KB-3-1 cytotox: inactive; KB-V1 MDR tox: inactive

Results for CCOC(=O)[C@]12Cc3c(cc(OC)c(OC)c3OC)[C@H]1N(C1CCCCC1)C(=O)c1cc(OC)ccc12 ?
KB-3-1 cytotox: 3.3µM*; KB-V1 MDR tox: 4.6µM*

Results for Cc1ccc(C)c(N2CCN(C(=O)CCS(=O)(=O)c3ccc4c(c3)CCN4C(=O)C3CC3)CC2)c1 ?
ELG1 repair inh: -14%; SW480 rerep: -35%; MCF10A rereplic: 10%; KB-3-1 cytotox: inconclusive; KB-V1 MDR tox: inactive

How did C=CC1=C(C(=O)O)N2C(=O)[C@@H](NC(=O)C(N=O)c3csc(N)n3)[C@H]2SC1 (stereo not given in full) do in these assays?
SW480 rerep: -1%; MCF10A rereplic: -5%

What do the screens show for `CN(C)S(=O)(=O)c1ccc(Cl)c(C(=O)Nc2ccc(S(=O)(=O)N3CCOCC3)cc2)c1`?
ELG1 repair inh: 16µM*; SW480 rerep: 0%; MCF10A rereplic: inconclusive; KB-3-1 cytotox: inactive; KB-V1 MDR tox: inactive

How did CCCCCc1c(-c2ccccc2F)ncn1CCc1ccccc1OC do in these assays?
KB-3-1 cytotox: inconclusive; KB-V1 MDR tox: 18µM*

What do the screens show for `Cc1ccccc1N1CCN(C2CCCN(C(=O)CSc3ccccn3)C2)CC1` (stereo not given)?
KB-3-1 cytotox: inactive; KB-V1 MDR tox: inconclusive

What do the screens show for `Cn1c(=O)c2c(nc(NCc3cccnc3)n2Cc2cccc(C(F)(F)F)c2)n(C)c1=O`?
ELG1 repair inh: inconclusive; SW480 rerep: -2%; MCF10A rereplic: 9%; KB-3-1 cytotox: inactive; KB-V1 MDR tox: inconclusive

Results for Cc1cc(C)cc(SCc2noc(C(=O)NCc3ccccc3)c2C(=O)NCc2ccccc2)c1 ?
ELG1 repair inh: -4%; SW480 rerep: -30%; MCF10A rereplic: 4.6µM*; KB-3-1 cytotox: inactive; KB-V1 MDR tox: inactive

What do the screens show for `O=C(OCC(=O)N1CCCCC1)c1cc(=O)[nH]c2ccccc12`?
ELG1 repair inh: inconclusive; SW480 rerep: -2%; MCF10A rereplic: -9%; KB-3-1 cytotox: inactive; KB-V1 MDR tox: inactive

Results for O=C(CCl)N1c2ccccc2Sc2ccc3ccccc3c21 ?
KB-3-1 cytotox: inactive; KB-V1 MDR tox: inconclusive

How did CCc1cccc(NC(=O)Cn2c(-c3ccc(F)cc3)cc(C(C)=O)c2C)c1 do in these assays?
KB-3-1 cytotox: inactive; KB-V1 MDR tox: inactive

What do the screens show for `CCOc1ccccc1-c1nc(Cn2c(=O)cc(C)c3c(C)nn(-c4ccccc4)c32)c(C)o1`?
KB-3-1 cytotox: inactive; KB-V1 MDR tox: inactive

How did Cc1ccc2nc(/C(C#N)=C\c3ccc(Oc4ccc([N+](=O)[O-])cn4)cc3)[nH]c2c1 do in these assays?
ELG1 repair inh: 5.2µM*; SW480 rerep: inconclusive; MCF10A rereplic: 7%; KB-3-1 cytotox: inactive; KB-V1 MDR tox: inactive

How did COc1ccccc1N1CCN(C(=S)Nc2ccc3nc(N4CCOCC4)cc(C)c3c2)CC1 do in these assays?
ELG1 repair inh: 18µM*; SW480 rerep: inconclusive; MCF10A rereplic: inconclusive; KB-3-1 cytotox: inactive; KB-V1 MDR tox: inactive

Results for CCOC(=O)C(C)Sc1nnc2c3ccccc3n(C)c2n1 (stereo not given) ?
ELG1 repair inh: 8%; SW480 rerep: -8%; MCF10A rereplic: 1.8µM*; KB-3-1 cytotox: inactive; KB-V1 MDR tox: inactive

Results for Cc1nc([N+](=O)[O-])cn1CC(O)c1ccc2c(c1)OCO2 (stereo not given) ?
KB-3-1 cytotox: inactive; KB-V1 MDR tox: inactive

What do the screens show for `CCC(C)Nc1nc2c(c(=O)[nH]c(=O)n2C)n1Cc1ccc(F)cc1` (stereo not given)?
KB-3-1 cytotox: inactive; KB-V1 MDR tox: inactive

What do the screens show for `CSCCC(NS(=O)(=O)c1ccc(Cl)cc1)C(=O)OCc1c(Cl)cccc1Cl` (stereo not given)?
ELG1 repair inh: -23%; SW480 rerep: inconclusive; MCF10A rereplic: 16µM*; KB-3-1 cytotox: inconclusive; KB-V1 MDR tox: 7.3µM*

Results for Cc1ccc(Sc2ncccc2O)cc1 ?
SW480 rerep: -3%; MCF10A rereplic: -6%; KB-3-1 cytotox: inactive; KB-V1 MDR tox: inactive

How did COc1ccc(NC(=O)C(=O)NCC(c2cccnc2)N2CCc3ccccc3C2)cc1 (stereo not given) do in these assays?
KB-3-1 cytotox: inactive; KB-V1 MDR tox: inactive

Results for Cc1ccc(C(=O)Nc2ccc(S(=O)(=O)N3CCCC3)cc2)o1 ?
ELG1 repair inh: -2%; SW480 rerep: 2%; MCF10A rereplic: -1%; KB-3-1 cytotox: inactive; KB-V1 MDR tox: inconclusive

How did COc1ccc(-c2onc(C)c2-c2ccc(C(=O)OC(C)C)o2)c(O)c1 do in these assays?
ELG1 repair inh: 23µM*; SW480 rerep: 16%; MCF10A rereplic: inconclusive; KB-3-1 cytotox: inconclusive; KB-V1 MDR tox: 21µM*

What do the screens show for `CC(=O)N1c2ccc(S(=O)(=O)NCCC(=O)NC3CCCC(C)C3C)cc2CC1C` (stereo not given)?
ELG1 repair inh: 9.2µM*; SW480 rerep: -29%; MCF10A rereplic: -3%; KB-3-1 cytotox: inactive; KB-V1 MDR tox: inactive

What do the screens show for `Cc1cc(C)c(S(=O)(=O)N2CCCC(C(=O)NC3CCCC3)C2)c(C)c1` (stereo not given)?
ELG1 repair inh: -8%; SW480 rerep: 4%; MCF10A rereplic: 13%; KB-3-1 cytotox: inactive; KB-V1 MDR tox: inconclusive

How did NS(=O)(=O)c1ccc(N/N=C/c2cn(-c3ccccc3)nc2-c2cccs2)cc1 do in these assays?
ELG1 repair inh: 0%; SW480 rerep: inconclusive; MCF10A rereplic: 13µM*; KB-3-1 cytotox: inconclusive; KB-V1 MDR tox: inconclusive

Results for Cc1cccn2c(=O)c3cc(C(=O)N4CCN(Cc5ccccc5)CC4)sc3nc12 ?
ELG1 repair inh: -25%; SW480 rerep: inconclusive; MCF10A rereplic: inconclusive; KB-3-1 cytotox: inactive; KB-V1 MDR tox: inactive

Results for COCc1c(C(=O)OCC(=O)N2c3ccccc3NC(=O)C2(C)C)oc2ccccc12 ?
ELG1 repair inh: 0%; SW480 rerep: 2%; MCF10A rereplic: inconclusive; KB-3-1 cytotox: inactive; KB-V1 MDR tox: 16µM*

What do the screens show for `COCCCNC(=O)C1CCCN(C(=O)c2cnn(-c3ccc(F)cc3)c2-n2cccc2)C1` (stereo not given)?
KB-3-1 cytotox: inactive; KB-V1 MDR tox: inactive

How did Cc1nc2c(-c3ccccc3)c(C)nn2c(C)c1CCC(=O)NCc1cccc(Cl)c1 do in these assays?
KB-3-1 cytotox: inactive; KB-V1 MDR tox: inactive

Screening data: PubChem BioAssay, National Center for Advancing Translational Sciences (NCATS)
